Experimental data taken from PubChem BioAssay AID488969 (Vanderbilt High Throughput Screening Facility, 2010).
Whole data set: some 110,000 compounds, median “z-score” near -0.1, cut for the highest 2% near 2. This is one part of a sample in which the highest values are shown more often than they occur. Active and inactive are the calls of the source.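 Rule for the calls: active = z-score in the third read window above 3 or below -3; inactive = the rest.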

Molecular target: Metabotropic glutamate receptor 8 (Rattus norvegicus) (UniProt P70579)
Assay: rat mGluR8 modulators via GIRK flux, primary screen, cell-based, thallium flux, HTS (AID 488969)
Conditions: HEK293 rat mGluR8, GIRK (G protein-gated inwardly rectifying potassium channel) thallium flux, FluoZin2; at 10 µM; stronger effect = higher value; submaximal glutamate (EC20) added with thallium

Metabotropic glutamate receptor 8 (Rattus norvegicus), sequence (P70579 whole entry, looked up): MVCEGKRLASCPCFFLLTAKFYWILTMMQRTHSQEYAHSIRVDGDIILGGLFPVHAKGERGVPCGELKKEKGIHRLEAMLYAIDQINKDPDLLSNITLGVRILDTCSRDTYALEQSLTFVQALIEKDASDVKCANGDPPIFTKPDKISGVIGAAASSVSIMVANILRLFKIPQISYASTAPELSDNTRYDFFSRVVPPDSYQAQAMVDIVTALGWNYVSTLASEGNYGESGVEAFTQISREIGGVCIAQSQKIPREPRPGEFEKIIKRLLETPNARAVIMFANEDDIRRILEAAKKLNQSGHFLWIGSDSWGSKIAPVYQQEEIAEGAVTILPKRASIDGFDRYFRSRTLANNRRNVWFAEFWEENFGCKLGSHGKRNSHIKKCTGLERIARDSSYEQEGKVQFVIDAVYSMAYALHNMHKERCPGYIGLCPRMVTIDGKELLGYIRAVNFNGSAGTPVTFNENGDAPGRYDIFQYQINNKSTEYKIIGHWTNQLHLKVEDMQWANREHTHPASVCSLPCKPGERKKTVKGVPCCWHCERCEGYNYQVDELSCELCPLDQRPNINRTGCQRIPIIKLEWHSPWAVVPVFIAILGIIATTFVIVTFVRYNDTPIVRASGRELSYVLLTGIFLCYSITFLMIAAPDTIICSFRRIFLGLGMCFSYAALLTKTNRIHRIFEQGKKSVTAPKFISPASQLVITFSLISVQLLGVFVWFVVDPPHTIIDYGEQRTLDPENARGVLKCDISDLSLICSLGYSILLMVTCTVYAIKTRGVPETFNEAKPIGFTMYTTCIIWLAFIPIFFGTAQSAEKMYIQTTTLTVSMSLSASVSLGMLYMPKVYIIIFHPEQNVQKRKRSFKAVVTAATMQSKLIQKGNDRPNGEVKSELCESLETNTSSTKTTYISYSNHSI

SMILES	z-score
O=C(NCCN1CCOCC1)c1cc(Sc2ccccc2Cl)nc2ccccc12	-1.39
Cc1ccc(NC(=O)c2csnn2)c(C)c1	0.804
Cc1ccc(NC(=O)CSC(N)=O)cc1Cl	5.44 (active)
CCCCC(=O)Nc1nn(CCC)c2nc3ccccc3cc12	-1.22
O=C(CN1CCN(c2cccc(C(F)(F)F)c2)CC1)Nc1cccc(C(F)(F)F)c1	1
Cc1ccsc1/C=N/NC(=O)c1cccs1	0.356
CCn1c(SCc2ccc(Cl)cc2Cl)nc2nc3c(cc2c1=O)CCCC3	-0.163
Cn1c(=O)oc2cc(S(=O)(=O)NC3CCCc4ccccc43)ccc21 (centres undefined)	0.254
NC(=S)N/N=C/c1ccc(-c2ccc(Cl)c(Cl)c2)o1	0.653
CCOC(=O)c1cc(NC(=O)c2ccoc2C)cc(C(=O)OCC)c1	-2.39
Cc1ccc(C(=O)Nc2nnc(-c3ccco3)o2)cc1	0.435
O=C(CC(=O)c1ccccc1O)c1cccc(F)c1	3.63 (active)
Cc1cc(O)c(C(C[N+](=O)[O-])c2ccc(Cl)cc2)c(=O)o1 (centres undefined)	0.103
CCCCCCC1CC(CSc2ncn[nH]2)OC1=O (centres undefined)	-0.0128
CN1/C(=C\C(=S)NC(=O)c2ccccc2Cl)C(C)(C)c2ccccc21	0.0507
Cc1ccc(Cl)cc1NC(=O)c1cnn2c1NC(c1ccco1)CC2C(F)(F)F (centres undefined)	-0.148
CCCCOC(=O)c1ccc(NC(=O)/C=C/c2cccs2)cc1	-0.063
CC(C)(CNC(=O)/C=C/c1ccc(F)cc1)CNC(=O)/C=C/c1ccc(F)cc1	-0.186
Cc1ccc(Nc2n[nH]c(C)c2[N+](=O)[O-])cc1	-0.101
CCn1nc([N+](=O)[O-])c(C(C#N)c2nc3ccccc3n2C)c(Cl)c1=O (centres undefined)	-0.682
COc1ccc2cc(C(=O)Nc3ccc(F)cc3)sc(=O)c2c1OC	0.534
COC(=O)c1c(NC(=O)COC(=O)[C@@H](NS(=O)(=O)c2ccccc2)C(C)C)sc2c1CCC2	0.129
CCc1ccc(NCc2cc3c(C)nn(-c4ccccc4)c3[nH]c2=O)cc1	5.48 (active)

SMILES	z-score
O=C1CC(N2CCN(c3nc4ccccc4s3)CC2)C(=O)N1c1ccc(F)cc1 (centres undefined)	7.65 (active)
CCCCn1c(-c2csc(CC)c2)n[nH]c1=S	2.15
O=C(COC(=O)c1cccc([N+](=O)[O-])c1)NCc1ccc2c(c1)OCO2	-0.0402
CCOc1cc(CNCc2ccccn2)ccc1OCC(=O)NC1CCCCC1	-0.535
O=C1NC(=S)S/C1=C\c1ccc(SCc2ccccc2)o1	6.47 (active)
CCOC(=O)c1c(NC(=S)Nc2ccc(C)cc2)sc2c1CCC2	-0.0357
CNS(=O)(=O)c1cc(C(=O)NCc2ccco2)ccc1Cl	0.119
COc1ccc(NC2=Nc3cccc4cccc2c34)cc1	-0.54
Cc1c(C(C)(C)C)c(C=S)n2ccccc12	-0.503
O=C(C1=C(O)/C(=C/c2ccc(O)cc2)CCC1)C(F)(F)F	0.181
CC(C)CNC(=S)NC(=O)c1ccc(F)cc1	7.84 (active)
Cc1cccc(NC(=S)NNC(=O)c2csc3c2CCCC3)c1	14 (active)
Cc1cccc(NC(=O)c2cccs2)n1	0.965
CC1CCN(c2ccccc2NC(=S)NC(=O)c2cccs2)CC1	1.61
COc1ccc(CCCc2nnc(SCC(=O)Nc3nc(C)cs3)n2C)cc1	0.338
C=CCn1c(NC(=O)CC)c(C(=O)OCC)sc1=S	-0.979
CN(C(=O)Nc1ccc(Cl)cc1Cl)[C@H]1c2cc(Br)ccc2OC[C@H]1CO	-0.211
Cc1ccc(CNC(=O)Cc2csc(Nc3nc(=S)[nH]c4ccccc34)n2)cc1	10.7 (active)
COC(=O)C1CCN(C(=O)CSc2ccccc2)CC1	-0.196
CCc1ccc(Nc2nc3ccccc3c(=O)s2)cc1	2.82
Cc1ccc(-c2csc3ncnc(-n4nnc5ccccc54)c23)cc1C	-0.0158
Fc1cccc(Cl)c1CSc1nnc(COc2cccc3cccnc23)o1	-0.675
Cc1ccc(S(=O)(=O)N2CCN(C(=O)N(c3ccccc3)c3ccccc3)CC2)cc1	-0.559

SMILES	z-score
O=C(COc1ccccc1)NC(=S)Nc1ccc2c(c1)Cc1ccccc1-2	6.86 (active)
COCCNC(=O)C(c1cccs1)N(C(=O)Cn1nnc2ccccc21)c1ccc(OC)cc1 (centres undefined)	0.0248
CCOc1ccccc1N(CC(=O)Nc1ccccc1C(=O)O)S(C)(=O)=O	0.403
O=C(NC(=S)N1CCc2ccccc21)c1ccccc1Br	11.2 (active)
Nc1sccc1C(=O)c1ccc(Cl)cc1	-0.434
O=C(Nc1ccc(F)cc1)C(c1ccccc1)N1CCN(C(=O)c2ccco2)CC1 (centres undefined)	-0.404
CN1CC(=O)N(CC(=O)NCc2ccc3c(c2)OCO3)C1=O	-0.14
C=CCSc1nnc(NC(=O)c2cccc(S(=O)(=O)N(C)c3ccccc3)c2)s1	0.542
O=C(Oc1cccc2c(OC(=O)N3CCCC3)cccc12)N1CCCC1	-0.117
Fc1cccc(/C=N/NC(=S)Nc2ccccc2Cl)c1	11.2 (active)
Cc1ccc(OCc2nnc(SCC(=O)N3CCc4ccccc43)n2C)cc1	-0.358
CCS(=O)(=O)c1ccc(S(=O)(=O)CC)s1	-0.137
CC(c1ccc(F)cc1)n1c(-c2ccc3ccccc3n2)n[nH]c1=S (centres undefined)	6.84 (active)
CC(=O)O/N=C(/C)c1ncc(C(F)(F)F)cc1N1CCOCC1	-0.337
Cc1c(Cl)cccc1NC(=S)NC1CCN(Cc2ccccc2)CC1	-0.67
CCc1ccc2nc(-c3cccc(C)c3)nc(SCC(=O)NCC3CCCO3)c2c1 (centres undefined)	-0.227
COc1ccc(-c2nnc(SCC(=O)Oc3ccc(C)cc3)o2)cc1	-0.915
Cc1ccc2[nH]c(=O)c(C(c3nnnn3C(C)(C)C)N3CCN(C(=O)c4ccco4)CC3)cc2c1 (centres undefined)	-0.0115
CC1(C)CC(=O)C2=C(C1)OC(N)=C(C#N)C21C(=O)N(CN2CCOCC2)c2ccccc21 (centres undefined)	-0.00502
COc1cc(NC(=O)CS(=O)(=O)c2ccccc2)cc(OC)c1OC	1.2
Cc1ccc(C(=O)N/N=C/C2=Cc3ccccc3OC2C)cc1 (centres undefined)	3.08 (active)
COC(=O)c1ccc(NS(=O)(=O)c2ccc(SC)cc2)cc1	5.24 (active)
CN(C)CCSc1nc(-c2ccccc2)nc2c1COC(C)(C)C2	-0.143

SMILES	z-score
Cc1nn(C)c(C)c1CN(C)C(=O)c1nn2c(c1Br)NC(c1cccs1)CC2C(F)(F)F (centres undefined)	2.24
COc1ccc(N(CC(=O)N2c3ccccc3CC2C)S(=O)(=O)c2c(C)nn(C)c2C)cc1 (centres undefined)	-0.0129
COc1cc(C2Nn3c(nnc3-c3ccccc3OC)S2)ccc1O (centres undefined)	-0.0272
CCOC(=O)CCCCC(=O)c1[nH]c(=O)[nH]c1CSCCO	0.565
O=C(O)C1CCN(C(=O)c2ccccc2Cl)CC1	-0.551
Cc1cc(C)nc(/N=C(\N)Nc2cccc([N+](=O)[O-])c2)n1	-1.04
c1coc(-c2nnc(NC3=NCCC3)o2)c1	1.08
O=C(Nc1nnc(-c2ccccc2)o1)C1CCCCC1	0.0922
CCOC(=O)NC1(C(F)(F)F)NC(=O)N(C2CCCCC2)C1=O (centres undefined)	2.9
O=c1[nH]c(CN2CCN(Cc3ccccc3)CC2)nc2sc3c(c12)CCC3	-0.568
CCN(C(=O)CCN1C(=O)c2ccccc2C1=O)C1CCCCC1	0.156
O=C(NC1(C(F)(F)F)NC(=O)N(C2CCCC2)C1=O)C1CC1 (centres undefined)	-0.129
CNC(=S)N/N=C(\C)c1ccc(N2CCOCC2)cc1	0.456
COc1ccccc1OCC(O)Cn1c(=N)n(Cc2ccccc2)c2ccccc21 (centres undefined)	0.691
S=C1NC(c2ccccc2)=NCN1c1ccccc1	0.145
Cc1oc(-c2cccc(Cl)c2)nc1CN1CCC(C(=O)NCc2ccco2)CC1	-4.86 (active)
CC1CCN(c2cc(N3CCOCC3)c([N+](=O)[O-])cc2F)CC1	2.53
O=C(Nc1ccc(Cl)cc1)C1CCCN(S(=O)(=O)c2cnc[nH]2)C1 (centres undefined)	0.605
Cc1cccc(NC(=O)c2sc(NC(=O)COc3ccccc3)c(C#N)c2C)c1C	-0.152
Fc1ccccc1CNCCC(Cc1ccccc1)c1ccc2c(c1)OCO2 (centres undefined)	0.733
COc1ccc(Nc2ncnc3c2cnn3Cc2ccccc2)cc1OC	-0.181
O=C(CCSCCC(=O)NCc1ccco1)NCc1ccco1	-0.212
COC(=O)c1c(NC(=O)C2COc3ccccc3O2)sc2c1CCN(Cc1ccccc1)C2 (centres undefined)	0.0786

SMILES	z-score
Cc1cc(C(F)F)n2ncc(C(=O)NCCc3ccc(Cl)cc3)c2n1	-0.612
CCOc1ccc(N2C(=O)c3ccccc3C2O)cc1 (centres undefined)	8.14 (active)
O=C(NCc1ccc(-c2nc3ccccc3s2)cc1)c1ccco1	-0.111
O=C(N/N=C\CCc1ccccc1)c1ccco1	0.322
CC1Cc2nc(SCC(=O)N3CCN(c4ccccc4)CC3)n(CCc3ccccc3)c(=O)c2S1 (centres undefined)	-1.13
Fc1ccccc1NC(=S)NNc1ncc(C(F)(F)F)cc1Cl	1.37
COc1cc(NC(=O)CS(=O)(=O)c2ccc(C)cc2)cc(OC)c1OC	3.72 (active)
O=C1c2cccc3c(N4CCCCC4)ccc(c23)C(=O)N1CCO	-0.897
CCOC(=O)C1CCCN(C(=O)CN2C(=O)COc3ccc(C(C)(C)C)cc32)C1 (centres undefined)	-1.06
Cc1cc(N=Cc2cc(Br)ccc2O)no1	-1.2
CCOC(=O)c1c(N)sc2c(OCC)c(Br)ccc12	0.151
CCC/C(=N/NC(=O)c1cccc(Cl)c1)c1ccccc1	5.45 (active)
O=S(=O)(Nc1cc(Sc2cccc3cccnc23)c(O)c2ccccc12)c1ccc(F)cc1	5.2 (active)
Cc1cccc(N(C(=O)c2sc(C)nc2C)C(C(=O)NCc2ccco2)c2ccccc2)c1 (centres undefined)	-1.18
COc1ccc(NC2=NC(=S)N(c3ccccc3C)C23CCCCC3)cc1	15.4 (active)
COc1ccc(Cl)cc1NC(=O)C1CC(=O)N(c2ccc(F)cc2)C1 (centres undefined)	0.0135
O=[N+]([O-])c1ccc(Cl)c(/C=N/N2CCN(c3ccccc3)CC2)c1	-0.188
COC(=O)C(NC(=O)c1ccco1)(Nc1cc(C)ccn1)C(F)(F)F (centres undefined)	0.329
Cc1cccc(NC(=O)CSc2nc(N)cc(N)n2)c1	-0.298
CCc1ccc(C(C(=O)NCc2ccc(OC)cc2)N(CCOC)C(=O)Cc2cccs2)cc1 (centres undefined)	-0.37
O=C(CSc1nc2ccccc2s1)NNC(=O)Nc1ccc(Cl)c(Cl)c1	-0.0417
COc1ccc(CCN2C(=O)C(O)=C(C(C)=O)C2c2ccccc2OC)cc1OC (centres undefined)	-0.511
